Abeta rescue = qHTS for compounds that reverse cellular toxicity of Amyloid beta (A-beta) peptide in yeast: Primary Screen | AID 1347071, 2019 | actives 0.063% (n = 410,000) | Potency, µM (doses to about 46.1 µM), most hits filed as activators | yeast expressing A-beta42, growth rescue, OD600, 48 h; response scale: 0% DMSO, 100% iron-clioquinol control; note: nearly all actives have a fitted effect of over 55% in size
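Yeast growth medium received pinned compounds, then yeast cells expressing toxic A-beta were added; plates incubated at 30 C for 48 hr. Growth read as absorbance at 600 nm, normalized to DMSO and equimolar FeCl3 plus clioquinol controls.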
aSyn yeast inh = qHTS of alpha-syn Inhibitors. Yeast expressing alpha-synuclein, growth rescue, BacTiter-Glo, 24 h. Potency, µM (doses to about 46.1 µM), actives largely listed as activators. actives 0.14% (n = 370,000); note: nearly all actives have a fitted effect of over 65% in size
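Galactose-induced alpha-syn yeast (OD600=0.02, raffinose-pregrown) + pinned cpd, 24 hr, 30 deg C; growth by BacTiter-Glo luminescence. Growth restoration scores as activation.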
FUS suppressor = qHTS for Suppressors of FUS Proteinopathy: Primary screen using FUS-linked yeast assay. actives 0.24% (n = 390,000). S. cerevisiae FUS-expressing, growth rescue, OD600, 24 h. Potency, µM (highest dose often 76.6 µM), hits mostly activators; note: nearly all actives have a fitted effect of over 55% in size
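FUS-expressing yeast, raffinose-pregrown, induced in 2% galactose minimal medium at OD 0.005; compounds in a dilution series, 24hr at 30C. Growth restoration read as absorbance at 600 nm. CP55940 positive control, DMSO negative.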
TDP-43 yeast inh = qHTS of TDP-43 Inhibitors; Potency, µM (top dose mostly 46.1 µM), hits mostly activators; TDP-43 expressing yeast growth rescue, BacTiter-Glo, 24 h; actives 1.8% (n = 410,000); AID 652104, 2013; note: nearly all actives have a fitted effect of over 50% in size
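Luminescence from BacTiter-Glo reports growth of TDP-43-expressing yeast after 24 hr at 30 deg C with compound. Cells were raffinose-pregrown to mid-log, then seeded in galactose medium at OD600=0.02.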
Each line names hits and unclear results; the compound was inactive in the other large screens. This is a sample that favours compounds with a hit; in the whole collection about 2.1% have one here. Calls come from the whole dose curve; as a rule, active = well fitted curve in the direction sought with a large enough effect; inconclusive = small, poorly fitted or top-dose-only effect, or another doubt; inactive = no such curve, though single readings can be large; an effect the other way counts as inactive or inconclusive.

CC12CCC(C(=O)Nc3cccc(Cl)c3)(C(Br)C1=O)C2(C)C (configuration not stated)	TDP-43 yeast inh 20µM (no result: FUS suppressor)
O=C(c1ccccc1Cl)N1CCC(Oc2cccnc2)CC1	none (no result: Abeta rescue, aSyn yeast inh, TDP-43 yeast inh)
CN[C@H](CC(C)C)C(=O)N[C@H]1C(=O)N[C@@H](CC(N)=O)C(=O)N[C@@H]2C(=O)N[C@H]3C(=O)N[C@H](C(=O)N[C@H](C(=O)O)c4cc(O)cc(O)c4-c4cc3ccc4O)[C@H](O)c3ccc(c(Cl)c3)Oc3cc2cc(c3O[C@@H]2O[C@H](CO)[C@@H](O)[C@H](O)[C@@H]2O[C@H]2C[C@](C)(N)[C@H](O)[C@H](C)O2)Oc2ccc(cc2Cl)[C@H]1O	none (no result: Abeta rescue, FUS suppressor, TDP-43 yeast inh)
COC(=O)[C@@]12CCCN1[C@H](c1ccc(-c3ccc4c(c3)OCO4)c(OC)c1)[C@H]1C(=O)N(C)C(=O)[C@H]12	FUS suppressor inconclusive
Cc1ccc(S(=O)(=O)NCCc2sc3nc(-c4ccccc4)nn3c2C)cc1C	Abeta rescue inconclusive, TDP-43 yeast inh 13µM (no result: aSyn yeast inh)
COc1ccc2c(c1)c(=O)oc1cc(OCC(=O)N3CCC(C)CC3)ccc12	TDP-43 yeast inh inconclusive
c1ccc(-c2csc3ncnc(N4CCc5ccccc5C4)c23)cc1	TDP-43 yeast inh 11.2µM (no result: FUS suppressor)
Nc1nonc1-c1noc(-c2ccccc2Br)n1	TDP-43 yeast inh 13µM
O=C(Cc1c(F)cccc1Cl)c1ccc(O)cc1O	TDP-43 yeast inh 16µM
COc1cc(OC)c(/C=C/c2nc3ccccc3o2)c(OC)c1	none (no result: Abeta rescue, FUS suppressor, TDP-43 yeast inh)
COc1ccc(C(C)(O)c2nc(-c3csc4ccccc34)cs2)cc1 (configuration not stated)	Abeta rescue inconclusive, TDP-43 yeast inh 22µM
Nc1nc(=S)[nH]c2n[nH]nc12	none (no result: Abeta rescue, FUS suppressor, TDP-43 yeast inh)
O=C(NC1CC1)c1ccc2nc(-c3ccco3)c(-c3ccco3)nc2c1	none (no result: Abeta rescue, FUS suppressor, TDP-43 yeast inh)
CCC1CN(C(=O)Nc2ccc(C(=O)O)cc2)c2cc(Cl)ccc2O1 (configuration not stated)	TDP-43 yeast inh 13µM (no result: aSyn yeast inh)
Cc1ccc(-n2c(C)nc3c(cnn3-c3ccc(C)c(C)c3)c2=O)cc1C	TDP-43 yeast inh inconclusive
COc1cc2c(cc1OC)C(c1cc(-c3cc(Cl)ccc3Cl)oc1C)=NCC2	none (no result: Abeta rescue, FUS suppressor, TDP-43 yeast inh)
O=c1[nH][nH]c2c1[C@H](c1ccccc1)O[C@H](C1CCCCC1)C2	FUS suppressor inconclusive, TDP-43 yeast inh 35µM
O=C(Cc1cccc(C(F)(F)F)c1)OCN1C(=O)c2ccccc2C1=O	TDP-43 yeast inh 35µM
COc1ccc(Cc2c(-c3ccccc3)nc3c4ccccc4ccn23)c(C)c1	TDP-43 yeast inh 11µM
COc1ccccc1C(=O)NNC1=C(C(=O)C(F)(F)F)CCC1	Abeta rescue inconclusive, aSyn yeast inh 3.55µM
Cn1nc(-c2ccc(Cl)cc2)c2cc(C(=O)NCC3CCCO3)sc21 (configuration not stated)	aSyn yeast inh inconclusive, TDP-43 yeast inh 22µM
COc1ccc(N2CCN(c3ncnc4c3nc3n4CCCCC3)CC2)cc1	none (no result: aSyn yeast inh)
COc1ccc2sc(-c3ccccc3OC)c(-c3ccc(O)cc3)c2c1	FUS suppressor inconclusive
COc1ccc(C(=O)C[n+]2ccc(Cl)c3ccc(Cl)cc32)cc1	none (no result: Abeta rescue, FUS suppressor, TDP-43 yeast inh)
O=C(OC12CCCN(C1)/C(=C/c1ccncc1)C2)c1ccc(Cl)cc1 (configuration not stated)	none (no result: Abeta rescue, aSyn yeast inh, TDP-43 yeast inh)
N/C(=N\OC(=O)CSc1ccccc1)c1cccc([N+](=O)[O-])c1	TDP-43 yeast inh 20µM
CCCC/C=C1/[C@H](CC)N(C)C2=N[C@@H](c3ccccc3)CC(=O)N21	none (no result: Abeta rescue, aSyn yeast inh, TDP-43 yeast inh)
Cc1ccc(F)cc1C(=O)N1CCCC(c2cc(C(=O)Nc3ccccc3)no2)C1 (configuration not stated)	aSyn yeast inh inconclusive, TDP-43 yeast inh 35µM
COc1ccccc1NC(=S)OC1CCC12CCC(c1ccccc1)CC2 (configuration not stated)	none (no result: Abeta rescue, aSyn yeast inh, TDP-43 yeast inh)
Cc1ccc(S(=O)(=O)c2cnc(-c3ccccc3)[nH]c2=O)cc1	none (no result: Abeta rescue, FUS suppressor, TDP-43 yeast inh)
O=C(COC(=O)/C=C/c1ccc(F)cc1)NCc1ccc2c(c1)OCO2	none
COc1ccc2cc(C(=O)NCc3ccc4c(c3)CCN4C(=O)c3ccc(F)cc3)[nH]c2c1	TDP-43 yeast inh 15.8µM (no result: aSyn yeast inh)
CC(C)c1ccc(NC(=O)C2Cc3c(-c4ccc5c(c4)OCO5)ccnc3O2)cc1 (configuration not stated)	FUS suppressor inconclusive, TDP-43 yeast inh 35µM
S=C1NCCc2ccc(Cl)cc2C1c1ccccc1 (configuration not stated)	aSyn yeast inh inconclusive, TDP-43 yeast inh 14.1µM
COc1cc(OC)c(/C=C/c2ccc3ccccc3[n+]2C)c(OC)c1	none (no result: Abeta rescue, FUS suppressor, TDP-43 yeast inh)
Cc1cc(C)cc(N2C(=O)CC(Sc3ccccc3C(=O)O)C2=O)c1 (configuration not stated)	TDP-43 yeast inh 22µM
CCOc1ccc(OCCCC(=O)O)cc1	TDP-43 yeast inh 13µM
Cc1ccc(S(=O)(=O)NCCC(=O)OCc2ccc([N+](=O)[O-])cc2)cc1C	TDP-43 yeast inh 20µM

Screening data (PubChem)
